Results on 93 molecules are retold here after PubChem BioAssay AID1986 (Sanford-Burnham Center for Chemical Genomics, 2009).

Among all 290,000 compounds or so, about 890 (0.31%) were called active. No stated cut-off is given here; in the data, active means inhibition mostly above about 52% (no sharp cut-off); inactive means mostly below about 76%. For the sample, actives were picked, then their nearest neighbours and some compounds at random.

One may read the inhibition as the drop in the measured response relative to a control, in per cent.

This assay in a line: cell-free HIV fusion peptide-binding blockers – biochemical, uHTS, fluorescence dequenching, primary screen (AID 1986). The conditions noted are these: 30 min, stronger effect = higher value.
[1] abbreviates: measured here: repeat confirmation average inhibition, at 18.6 µM.

Regarding `COc1cc2nc(CN3CCN(C(c4ccccc4)c4ccccc4)CC3)[nH]c(=O)c2cc1OC`, under “at 20 µM”, the inhibition was 2.2% (inactive). On to `O=C(O)c1nn(-c2cccc(Cl)c2)c(=O)cc1O`, for which the inhibition (at 20 µM) was 24.3% (inactive). As to `Cc1ccc(N(CC(=O)NCc2ccccc2Cl)S(=O)(=O)c2cccs2)cc1`, the inhibition (at 20 µM) is 0.6% (inactive).

Consider `Cc1ccc(/C=C2\SC(N3CCCCC3)=NC2=O)cc1`, for which the inhibition (at 20 µM) was -1.2% (inactive). Same read-out and setting: with `CCS(=O)(=O)C1=NN2C(=N)/C(=C\c3ccc(SCc4ccco4)o3)C(=O)N=C2S1` the figure was 72.8% (active). `COc1ccccc1N1C(=O)C2C(C(=O)c3ccccc3)=NN(c3ccccc3OC)C2C1=O` (stereo not drawn): the inhibition reads like this: (at 20 µM) 59.5% (inactive); under setting [1], 13.2%. Consider `O=C1C=C(O)c2cccc3cccc1c23`, for which the inhibition (at 20 µM) was 9% (inactive).

For `CCN1C(=O)/C(=C\c2ccc(-c3cccc(C(=O)OC)c3)o2)SC1=Nc1ccc(C(=O)O)cc1`, the inhibition (at 20 µM) was 51.6% (inactive) and the inhibition under setting [1] stood at 8.6%. With `CCOc1cc(N2CCOCC2)c(OCC)cc1NC(=O)COC(=O)c1cc2ccccc2cc1O`, the inhibition (at 20 µM) was -0.9% (inactive). Turning to `O=C(Nc1cccc(C(=O)N2CCCCC2)c1)c1ccccc1Br`, the inhibition (at 20 µM) was -1.4% (inactive). In the case of `O=S(=O)(Nc1ccc(-c2csc(-c3ccccc3)n2)cc1)c1ccc(F)cc1`, the inhibition (at 20 µM) is 0% (inactive). As to `N#CC(C#N)=Cc1ccc(OCC(=O)N2CCOCC2)cc1`, the inhibition (at 20 µM) was 0.6% (inactive). In the case of `CC(C)c1ccc(N(CC(=O)NCc2ccc(F)cc2)C(=O)c2csnn2)cc1`, the inhibition (at 20 µM) is -1.1% (inactive). For `CCOC(=O)/C(C#N)=C/c1ccc(N2CCN(C)CC2)cc1`, where the note is “at 20 µM”, the inhibition was 7.2% (inactive). As to `O=C(CSC1=NCCS1)N1CCCC1`, the inhibition (at 20 µM) was 4.9% (inactive). The same measure, in the same setting: the same measure for `COc1ccc(N=C2NC(=O)/C(=C/c3ccco3)S2)cc1`: 9.7% (inactive); for `O=C1c2ccccc2C(=O)N1Cc1cc(Cl)c(O)c([N+](=O)[O-])c1`: -1.1% (inactive); for `COc1ccc(OC)c(CNC(=O)CCC(=O)N2Cc3cccc(OC)c3Oc3ncccc32)c1`: 1.2% (inactive). On the same count and under the same terms, the same measure for `CN1CC=C2C(C#N)=C(N)C(C#N)(C#N)[C@H](c3cccs3)[C@H]2C1`: 25.9% (inactive); for `O=[N+]([O-])c1cccc(S(=O)(=O)c2ccc(N3CCCCC3)c([N+](=O)[O-])c2)c1`: 2.4% (inactive); for `NS(=O)(=O)c1ccc(N=Nc2ccc(O)c3ncccc23)cc1`: -1.1% (inactive). With `Cn1c(COc2ccccc2)nnc1SCC(=O)NCc1ccccc1`, the inhibition (at 20 µM) was -0.1% (inactive). As for `CCCOc1c(Br)cc(C(N)=O)cc1OCC`, under “at 20 µM”, the inhibition is -1.3% (inactive). Same read-out and setting: with `O=C(NCc1ccco1)c1ccc(Cl)nc1` the figure was -2% (inactive).

`Cc1cc(/C=C2\NC(=S)N(C)C2=O)ccc1N1CCCC1`: the inhibition (at 20 µM) was 143% (inactive).

For `COc1cccc2c1C(=O)C=C(C)C2=O`, the inhibition (at 20 µM) is 2.7% (inactive).

`COC(=O)C[n+]1cccc2ccccc21`: the inhibition (at 20 µM) is 78.3% (active) and the inhibition under setting [1] was determined as 65.6%. Consider `Nc1ccc2c3c(cccc13)C(=O)N(c1ccccc1)C2=O`, for which, for the setting “at 20 µM”, the inhibition was 142% (inactive).

Take `C/C(CC(=O)Nc1ccc(Cl)c(C(F)(F)F)c1)=N\NC(=O)c1ccccc1O`: where the note is “at 20 µM”, the inhibition was 26.3% (inactive). Regarding `O=C(O)c1ccc(-n2c(/C=C/c3cccc([N+](=O)[O-])c3)nc3ccccc3c2=O)cc1`, under “at 20 µM”, the inhibition was 1.4% (inactive). Take `CC(=O)Nc1sc(N/N=C/c2ccccc2)nc1-c1ccc(C)cc1`: the inhibition (at 20 µM) was 0.1% (inactive).

Regarding `COc1cc(N2CCCC2)c(OC)cc1/C=C1/NC(=S)NC1=O`, the inhibition (at 20 µM) is 121% (active). Turning to `COc1ccc(/C=C2/SC(=S)N(Cc3ccccc3)C2=O)cc1O`, the inhibition (at 20 µM) was -3.1% (inactive). For the molecule `CCOc1cc(/C=N\Nc2ccc([N+](=O)[O-])cc2)ccc1OCC(=O)Nc1ccc(C)c(C)c1`, the inhibition (at 20 µM) was 88.4% (active) and the inhibition under setting [1] was 94.3%. Take `O=C(Nc1cccc(C(F)(F)F)c1)/C(=C/c1ccco1)NC(=O)c1cccs1`: under “at 20 µM”, the inhibition was 15.1% (inactive). Consider `O=C(Nc1ccc(Cl)cc1C(=O)O)c1ccc2c(c1)C(=O)N(Cc1ccco1)C2=O`, for which the inhibition (at 20 µM) is 50% (active). The same measure, in the same setting: the same measure for `COc1ccc(/C=N/N=C2/NC(=O)C(CC(=O)O)S2)cc1OCc1ccc(Cl)cc1` (stereo not drawn): 44% (inactive); for `CN(Cc1nccn1C)C(=O)CC1C(=O)NCCN1Cc1ccc(F)cc1Cl` (stereo not drawn): -0.5% (inactive); for `N/C(=N\OC(=O)COc1ccc(Cl)cc1Cl)c1cccnc1`: 1.4% (inactive). Take `Nc1nnc(SCc2ccc([N+](=O)[O-])cc2)s1`: for the setting “at 20 µM”, the inhibition was 0.4% (inactive). With `CC1=NOC(=O)/C1=C/c1ccc(O)cc1`, the inhibition (at 20 µM) was 0.5% (inactive). As to `COc1cc(CNc2ccc(S(N)(=O)=O)cc2)ccc1OCC(=O)NC1CCCCC1`, the inhibition (at 20 µM) is -1% (inactive).

On to `CCOC(=O)c1c(NC(=O)CSc2ncn[nH]2)sc(C(=O)NC)c1C`, for which the inhibition (at 20 µM) was -0.5% (inactive). Same read-out and setting: with `CCOC(=O)c1sc(=S)n(C)c1NC(=O)c1cccc(Br)c1` the figure was -0.1% (inactive); with `COc1cc(N2CCCC2)c(OC)cc1/C=C(/C#N)c1cccc(F)c1`, 57.2% (active). `Cc1ccc(/C=C2/NC(=O)N(Cc3ccccc3F)C2=O)s1`: the inhibition is, setting by setting: (at 20 µM) 64% (active); under setting [1], 72.6%. For the molecule `O=S(=O)(NCc1ccccc1F)NCc1ccccc1F`, the inhibition (at 20 µM) was -1.9% (inactive). Regarding `O=S(=O)(Nc1cccc(S(=O)(=O)N2CCCCCC2)c1)c1ccccc1`, for the setting “at 20 µM”, the inhibition is -0.4% (inactive). On the same count and under the same terms, the same measure for `COc1ccc(CNCCCC(=O)Nc2c(Cl)ccc(C)c2Cl)cc1OC`: -0.3% (inactive); for `Cc1ccc2c(c1)N(CCC(=O)NCCCOC(C)C)C(=O)C(C)O2` (stereo not drawn): -1.1% (inactive). In the case of `CCc1ccc(CN(C(=O)COc2c(C)cccc2C)C2CCS(=O)(=O)C2)cc1` (stereo not drawn), under “at 20 µM”, the inhibition is -0.3% (inactive). On to `CCOC(=O)/C(C#N)=C\C=C1C=CN(C)C=C1`, for which the inhibition runs as follows: (at 20 µM) 98.3% (active); under setting [1], 52.3%. With `CC(C)c1ccc2c(c1)c(SC(C)(C)C)c(CC(C)(C)C(=O)O)n2Cc1ccc(Cl)cc1`, the inhibition (at 20 µM) is 53.9% (active).

As to `COc1ccc(-c2nn(-c3ccccc3)cc2/C=C2/SC(=S)N(CCC(=O)O)C2=O)cc1`, the inhibition (at 20 µM) is -0.4% (inactive). As to `Cc1c2ccccc2nc2c(F)c(NCCO)c(F)c(F)c12`, the inhibition (at 20 µM) is 23.4% (inactive). `CCCN(C(=O)CN1C(=O)NC2(CCCCCC2)C1=O)C1CCS(=O)(=O)C1` (stereo not drawn): the inhibition (at 20 µM) is 0.3% (inactive). For `CC(C)CSC1=NSC2=NC(=O)/C(=C\c3ccccc3)C(=N)N12`, the inhibition (at 20 µM) was 46.5% (inactive). For the molecule `COc1ccccc1-c1ccc(/C=C2\C=CC(=O)O2)o1`, the inhibition (at 20 µM) is 70.7% (active) and the inhibition under setting [1] amounted to 59%.

As to `CC(=O)Nc1cccc(NC(=O)c2ccc([N+](=O)[O-])cc2Cl)c1`, the inhibition (at 20 µM) was 3.5% (inactive).

Take `CCN(CC)C(=O)c1ccc(/C=C/c2c[nH]c3ccccc23)[n+](C)c1`: the inhibition reads like this: (at 20 µM) 91.3% (active); under setting [1], 81.7%. The corresponding values for `COc1ccc(/C=N/N=C2/NC(=O)C(CC(=O)O)S2)cc1OCc1ccc(Cl)cc1Cl` (stereo not drawn) are 50.6% (inactive) and 47.2%.

With `CSc1nc(-c2ccc(C)cc2)[nH]c1S(=O)(=O)c1ccccc1`, under “at 20 µM”, the inhibition is -0.2% (inactive). With `COc1ccc(CCn2c(=N)c(S(=O)(=O)c3ccc(Cl)cc3)cc3c(=O)n4ccccc4nc32)cc1`, the inhibition (at 20 µM) was 195% (inactive). For the molecule `COC(=O)c1ccc2c(c1)C(C)(C)C(/C=C/c1ccc(O)cc1)=[N+]2C`, the inhibition (at 20 µM) was 111% (active). With `CC(=O)Nc1ccc(/C=N/Nc2ccc(C(=O)c3c(C)cc4ccccn34)cc2[N+](=O)[O-])cc1`, the inhibition (at 20 µM) is -5.5% (inactive).

Take `CCOc1cc(/C=C2\C(=N)N3N=C(S(=O)(=O)CC)SC3=NC2=O)ccc1OC(=O)c1ccco1`: the inhibition (at 20 µM) was 60.6% (active). For the molecule `CCOc1cc(/C=C2/C(=O)ON=C2C)ccc1O`, the inhibition (at 20 µM) was 33.7% (inactive).

Regarding `CCCN1CC=C2C(C#N)=C(N)C(C#N)(C#N)C(c3cccc(OC)c3OC)C2C1` (stereo not drawn), the inhibition (at 20 µM) was 67.5% (active). Turning to `CCOc1ccc2nc(SCC(=O)c3ccc(C)s3)sc2c1`, the inhibition (at 20 µM) was 0% (inactive). As for `COc1cc(N2CCCC2)c(OC)cc1/C=C(/C#N)c1cccc(Br)c1`, the inhibition is 51.2% (active) (at 20 µM) and 65.1% under setting [1]. As for `CCCCNC(=O)Oc1cc(CCl)on1`, the inhibition (at 20 µM) was 0.1% (inactive).

`CCCNC(=O)Cn1c(=O)/c(=C\c2ccc(-c3cccc([N+](=O)[O-])c3)o2)s/c1=C\C(=O)C(C)(C)C`: under “at 20 µM”, the inhibition is 23.1% (inactive). With `COc1ccc(CC(=O)Nc2cc(C)c3c(=O)oc4ccccc4c3n2)cc1`, the inhibition (at 20 µM) is -0.2% (inactive). Turning to `Cc1onc(-c2c(F)cccc2Cl)c1C(=O)OCC(=O)NC(N)=O`, the inhibition (at 20 µM) was -0.8% (inactive). On the same count and under the same terms, the same measure for `CC1=CC(=O)c2c(O)ccc(O)c2C1=O`: 68.3% (active); for `COC(=O)N=Nc1c(O)[nH]c2ccc(Br)cc12`: -0.3% (inactive). On to `CC1=CN2C(=N)/C(=C/c3ccco3)C(=O)N=C2S1`, for which, for the setting “at 20 µM”, the inhibition was 7.9% (inactive). Turning to `CC(C)(C)OC(=O)N1CCC(c2cc(=O)n3[nH]c(-c4ccc(Cl)cc4)cc3n2)CC1`, the inhibition (at 20 µM) is -1.3% (inactive). The same measure, in the same setting: with `CCOC(=O)c1ccc(N2C(=O)c3n[nH]c(-c4ccco4)c3C2c2ccc([N+](=O)[O-])cc2)cc1` (stereo not drawn) the figure was 60.1% (active). Regarding `COc1cccc(-c2nc(Cc3ccc(OC)c(OC)c3)no2)c1`, the inhibition (at 20 µM) was 2.1% (inactive). On the same count and under the same terms, the same measure for `Cc1cccc(NS(=O)(=O)c2ccc3c(c2)oc(=O)n3C)c1C`: 2.3% (inactive); for `Cc1ccc(C)c(S(=O)(=O)NCCCn2ccnc2)c1`: -0.3% (inactive). In the case of `CC(C)(C)C1C/C(=C/c2ccco2)C(=O)/C(=C/c2ccco2)C1` (stereo not drawn), the inhibition (at 20 µM) is 61.8% (active).

For the molecule `O=C1CC(NNC(=O)c2ccccc2)C(=O)N1` (stereo not drawn), the inhibition (at 20 µM) is -0.3% (inactive). Consider `CCOC(=O)C1=C(O)/C(=C/c2cc(OC)c(O)c(OC)c2)SC1=Nc1ccc(OC)cc1`, for which the inhibition (at 20 µM) is 32.3% (inactive). Take `COc1ccc(N2CC(O)=C(c3n(C)c4ccccc4[n+]3C)C2=N)cc1`: the inhibition (at 20 µM) is 1.6% (inactive). The same measure, in the same setting: with `COc1ccc(CN2C(=O)/C(=C/c3ccc(-c4ccc(Cl)c(C(=O)O)c4)o3)SC2=S)cc1` the figure was 139% (inactive); with `COc1cc(-n2nnnc2SC)c(OC)cc1Cl`, 2.2% (inactive); with `CC(C)CNC(=O)c1cccc(NC(=O)CCc2ccccc2)c1`, 0.2% (inactive). With `Cc1nc(NC2CCCCC2)c2nnn(Cc3ccccc3Cl)c2n1`, the inhibition (at 20 µM) was 0.5% (inactive).

Regarding `O=S(=O)(Cc1ccccc1)NCC1CCCO1` (stereo not drawn), the inhibition (at 20 µM) is -2.7% (inactive). In the case of `O=c1cc(O)c2sc(Nc3ccc(F)cc3)nc2[nH]1`, the inhibition (at 20 µM) is 23.5% (inactive). As for `COc1ccc(OC)c(-c2oc3ccccc3c(=O)c2O)c1`, where the note is “at 20 µM”, the inhibition was -0.8% (inactive).
